Measurements: PubChem BioAssay AID1159580 (chemical genetic matrix, 2015)
The whole screen tested about 5,500 compounds, of which about 2,000 (36%) were called active. Not shown: some 18% with an inconclusive outcome. Rule as the data show it: active = normalized growth mostly below about 0.91 (no sharp cut-off); inconclusive = no clear call, values can overlap the other calls; inactive = mostly above about 0.92. The list shows a part of the results.

Experiment: chemical genetic growth profiling, strain panel (AID 1159580);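 also: tested at 20 µM; growth read once vehicle control cultures reached saturation at 30 °C; 1 = growth at the plate median or of vehicle wells; lower values mean less growth of the strain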
Details: S. cerevisiae deletion strains, growth OD

Measured: normalized growth

N=c1ccn2c(n1)OC1C(O)C(CO)OC12 (stereo unspecified)
inactive: locus YAL021C, strain ccr4, active compounds read low 1.01 | locus YAL026C, strain drs2, active compounds read low 1.02 | locus YAL030W, strain snc1, active compounds read low 0.991 | locus YBL061C, strain skt5, active compounds read low 1.01 | locus YBR009C, strain hhf1, active compounds read low 1.01 | locus YBR023C, strain chs3, active compounds read low 0.995 | locus YBR171W, strain sec66, active compounds read low 1.01 | locus YBR231C, strain swc5, active compounds read low 1.01 | locus YBR279W, strain paf1, active compounds read low 1.01 | locus YCL011C, strain gbp2, active compounds read low 1.01 | locus YCL016C, strain dcc1, active compounds read low 1 | locus YCL061C, strain MRC1, active compounds read low 0.986 | locus YCL069W, strain vba3, active compounds read low 1.01 | locus YCR088W, strain abp1, active compounds read low 1.01 | locus YDL005C, strain med2, active compounds read low 0.986 | locus YDL040C, strain nat1, active compounds read low 0.986 | locus YDR001C, strain nth1, active compounds read low 1.01 | locus YDR069C, strain doa4, active compounds read low 1.01 | locus YDR137W, strain rgp1, active compounds read low 1.02 | locus YDR159W, strain sac3, active compounds read low 1 | locus YDR195W, strain ref2 0.976 | locus YDR297W, strain sur2, active compounds read low 0.986 | locus YDR334W, strain swr1, active compounds read low 1 | locus YDR335W, strain msn5, active compounds read low 1 | locus YDR392W, strain spt3, active compounds read low 1.01 | locus YEL003W, strain gim4, active compounds read low 1 | locus YEL037C, strain rad23, active compounds read low 0.995 | locus YEL061C, strain CIN8 (second series), active compounds read low 1.01 | locus YER015W, strain faa2, active compounds read low 1.01 | locus YER016W, strain bim1, active compounds read low 1 | locus YER111C, strain swi4, active compounds read low 0.981 | locus YER155C, strain BEM2 (second series), active compounds read low 1.01 | locus YFR010W, strain ubp6, active compounds read low 0.998 | locus YGL167C, strain pmr1, active compounds read low 1 | locus YGL173C, strain kem1, active compounds read low 0.996 | locus YGL227W, strain vid30, active compounds read low 1.02 | locus YGL240W, strain doc1, active compounds read low 0.978 | locus YGL253W, strain hxk2, active compounds read low 1 | locus YHR013C, strain ard1, active compounds read low 1.01 | locus YHR027C, strain rpn1, active compounds read low 1.01 | locus YHR142W, strain chs7, active compounds read low 1.01 | locus YJL092W, strain hpr5, active compounds read low 1.01 | locus YJL095W, strain BCK1 (second series), active compounds read low 1 | locus YJL115W, strain asf1, active compounds read low 1.01 | locus YJL129C, strain trk1, active compounds read low 1.02 | locus YJL154C, strain vps35, active compounds read low 1 | locus YJL164C, strain tpk1, active compounds read low 1 | locus YJL166W, strain qcr8, active compounds read low 0.982 | locus YKL160W, strain elf1, active compounds read low 1 | locus YKR026C, strain gcn3, active compounds read low 1.02 | locus YKR091W, strain srl3, active compounds read low 1 | locus YLL001W, strain dnm1, active compounds read low 0.998 | locus YLL026W, active compounds read low 1 | locus YLL041C, strain sdh2, active compounds read low 1 | locus YLR027C, strain aat2, active compounds read low 1.01 | locus YLR221C, strain rsa3, active compounds read low 0.993 | locus YLR258W, strain gsy2, active compounds read low 1.01 | locus YLR262C, strain YPT6 (second series), active compounds read low 1.02 | locus YLR320W, strain mms22, active compounds read low 1.01 | locus YLR342W, strain FKS1, active compounds read low 1.01 | locus YLR357W, strain rsc2, active compounds read low 0.946 | locus YLR370C, strain arc18, active compounds read low 1.01 | locus YLR384C, strain iki3, active compounds read low 1 | locus YML120C, strain ndi1, active compounds read low 0.993 | locus YMR058W, strain fet3, active compounds read low 0.998 | locus YMR125W, strain sto1, active compounds read low 0.995 | locus YMR129W, active compounds read low 0.987 | locus YMR205C, strain PFK2, active compounds read low 1.01 | locus YMR231W, strain pep5, active compounds read low 1.01 | locus YNL071W, strain lat1, active compounds read low 1.02 | locus YNL209W, strain ssb2, active compounds read low 1 | locus YNL248C, strain rpa49, active compounds read low 1.01 | locus YNL322C, strain KRE1 (second series), active compounds read low 1.01 | locus YNR049C, strain mso1, active compounds read low 1 | locus YOR001W, strain rrp6, active compounds read low 1.01 | locus YOR070C, strain gyp1, active compounds read low 1.01 | locus YOR080W, strain dia2, active compounds read low 0.996 | locus YOR083W, strain WHI5, active compounds read low 1.01 | locus YOR106W, strain vam3, active compounds read low 1.02 | locus YOR265W, strain rbl2, active compounds read low 0.993 | locus YOR270C, strain vph1, active compounds read low 1.04 | locus YOR290C, strain snf2, active compounds read low 1.01 | locus YPL051W, strain arl3, active compounds read low 1 | locus YPL078C, strain atp4, active compounds read low 0.996 | locus YPL106C, strain sse1, active compounds read low 0.981 | locus YPL240C, strain hsp82, active compounds read low 1.02
